This passage reports outcome and AC50 results from PubChem BioAssay (EPA / NIEHS).

Records with an inconclusive call do not appear. Active and inactive are the calls of the source. Rule for the calls, unless noted: active = hit-call score of the fitted dose curve at least 0.9, where 1 is the maximum; inactive = score below 0.9.

Test [1] is described as follows: ATG_DR4_LXR_CIS: Attagene CIS-FACTORIAL HepG2 Assay for human Liver X Receptor (LXR), DR4 submotif (AID 2282929). The following applies: HepG2 Attagene DR4 cis-reporter, mRNA transcription; actives raise or lower the signal. In outline: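 Fluorescence intensity of labelled reporter cDNA fragments, separated by capillary electrophoresis, gives the signal. HepG2 cells bearing cis-regulated reporter constructs were treated 24 h; activity fitted bidirectionally relative to DMSO negative control.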

Test [2] is described as follows: ATG_Ets_CIS: Attagene CIS-FACTORIAL HepG2 Assay for human Erythroblast Transformation Specific (ETS) (AID 2282941). The following applies: HepG2 ETS cis-reporter transcription, actives raise or lower the signal. The method, boiled down: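 Multiplexed reporter transcript profiling: HepG2, 24 h treatment, total RNA to cDNA, PCR, 6-FAM labelling, HpaI cut, capillary electrophoresis. Gain- or loss-of-signal fitted against DMSO.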

Test [3] has as its target Hypoxia-inducible factor 1-alpha (Homo sapiens) (UniProt Q16665). As to the kind of experiment: ATG_HIF1a_CIS: Attagene CIS-FACTORIAL HepG2 Assay for human Hypoxia Inducible Factor 1 (HIF1A) (AID 2282951). The following applies: HepG2 Attagene cis-factorial HIF1a reporter transcription; actives raise or lower the signal. The method, boiled down:
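Fluorescence intensity of capillary-separated, 6-FAM-labelled reporter amplicons gives mRNA induction in HepG2 cells carrying transfected cis-promoter reporter units; cells exposed 24 h, responses fitted up or down from DMSO.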

The target of test [4] is Hepatocyte nuclear factor 6 (Homo sapiens) (UniProt Q9UBC0). The experiment in a line: ATG_HNF6_CIS: Attagene CIS-FACTORIAL HepG2 Assay for human Hepatocyte Nuclear Factor 6 (HNF6) (AID 2282952). To be noted: HepG2 Attagene cis-factorial HNF6 reporter transcription; actives raise or lower the signal. In outline:
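Endogenous factor activity read in transiently transfected HepG2 via promoter-regulated reporter transcripts. RNA harvested 24 h post-dosing, reverse-transcribed, PCR-amplified, FAM-labelled, HpaI-digested and resolved by capillary electrophoresis; fitted in both directions against DMSO.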

For test [5], the target named is Heat shock factor protein 1 (Homo sapiens) (UniProt Q00613). As to the kind of experiment: ATG_HSE_CIS: Attagene CIS-FACTORIAL HepG2 Assay for human Heat Shock Transcription Factor 1 (HSE) (AID 2282953). To be noted: HepG2 HSE cis-reporter, Attagene RNA transcription; actives raise or lower the signal. In outline: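 Reporter mRNA induction in HepG2 is measured 24 h after dosing, using transiently transfected multiplexed cis-regulated reporter units. Signal comes from capillary electrophoresis of labelled RT-PCR products, with DMSO as negative control.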

The nature of test [6]: ATG_Sox_CIS: Attagene CIS-FACTORIAL HepG2 Assay for human SRY-box transcription factor (SOX) (AID 2282960). The following applies: HepG2 Attagene cis-factorial SOX reporter, mRNA; actives raise or lower the signal. In outline:
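Measures mRNA induction of a SOX1-associated reporter in HepG2 after 24 h dosing. Fluorescently labelled RT-PCR fragments are separated by capillary electrophoresis, and gain or loss relative to DMSO control is fitted.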

Test [7] in a line: ATG_TA_CIS: Attagene CIS-FACTORIAL HepG2 Assay for human TA Basal Promoter (AID 2282964). The following applies: HepG2 Attagene CIS-factorial TA basal promoter reporter; actives raise or lower the signal. In outline:
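Cis-factorial format in HepG2: reporters report endogenous factors, not chimeric Gal4 fusions. After 24 h treatment, reporter transcripts were measured by RT-PCR-capillary electrophoresis fluorescence, analysed bidirectionally versus DMSO.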

A short description of test [8]: ATG_TCF_b_cat_CIS: Attagene CIS-FACTORIAL HepG2 Assay for human T-Cell-Factor with beta-catenin (TCF/b-cat) (AID 2282965). To be noted: HepG2 TCF/beta-catenin cis-reporter transcription, actives raise or lower the signal. In outline: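 Measured: reporter mRNA in HepG2 transiently transfected with cis-promoter reporter units, 24 h after chemical addition. Fitting was bidirectional, DMSO as negative control.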

Test [9] can be described thus: ATG_TAL_CIS: Attagene CIS-FACTORIAL HepG2 Assay for human TAL Basal Promoter (AID 2282966).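 Note: background control endpoint measuring basal TAL promoter reporter mRNA not a specific factor.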 To be noted: HepG2 Attagene cis-factorial TAL promoter reporter; actives raise or lower the signal. In outline:
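Background-control endpoint: basal TAL promoter reporter transcripts in transiently transfected HepG2, measured 24 h after dosing. Read-out by RT-PCR with fluorescent primer extension and capillary electrophoresis; gain or loss of signal fitted relative to DMSO.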

The nature of test [10]: ATG_TGFb_CIS: Attagene CIS-FACTORIAL HepG2 Assay for human Transforming Growth Factor (TGF) (AID 2282967). To be noted: HepG2 Attagene CIS TGFb reporter, mRNA transcription; actives raise or lower the signal. The method, boiled down:
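Multiplexed cis-reporter HepG2 system, 24 h treatment; mRNA induction read by fluorescence after RT-PCR and CE; DMSO negative control, bidirectional curve fitting.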

The target in test [11] is X-box-binding protein 1 (Homo sapiens) (UniProt P17861). As to the kind of experiment: ATG_Xbp1_CIS: Attagene CIS-FACTORIAL HepG2 Assay for human X-box Binding Protein 1 (XBP1) (AID 2282972). The following applies: HepG2 XBP1 cis-element reporter, Attagene multiplex; actives raise or lower the signal. The method, boiled down:
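Human hepatoma HepG2, cis-element reporter system, 24 h treatment; mRNA quantified by RT-PCR/CE fluorescence; fit relative to DMSO.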

Test [12] concerns the target Transcriptional activator Myb (Homo sapiens) (UniProt P10242). The experiment in a line: ATG_Myb_CIS: Attagene CIS-FACTORIAL HepG2 Assay for human Myeloblastosis (Myb) Proto-Oncogene Transcription Factor (AID 2282986). To be noted: HepG2 Attagene CIS-FACTORIAL Myb reporter transcription; actives raise or lower the signal. The method, boiled down: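 Transiently transfected HepG2 cells, treated 24 h. Reporter mRNA quantified by RT-PCR/capillary electrophoresis; bidirectional fit relative to DMSO.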

The target of test [13] is Nuclear respiratory factor 1 (Homo sapiens) (UniProt Q16656). The experiment in a line: ATG_NRF1_CIS: Attagene CIS-FACTORIAL HepG2 Assay for human Nuclear Respiratory Factor 1 (NRF1) Orphan Gene (AID 2282987). To be noted: HepG2 NRF1 cis-element reporter, Attagene multiplex; actives raise or lower the signal. The method, boiled down: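 Cells (HepG2, transient MRTU transfection) are exposed to compound for 24 h, then RNA isolated and reporter mRNA amplified and fluorescently labelled. Fragments are separated by capillary electrophoresis; signal change is fitted bidirectionally relative to DMSO.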

The target in test [14] is Myc proto-oncogene protein (Homo sapiens) (UniProt P01106). As to the kind of experiment: ATG_Myc_CIS: Attagene CIS-FACTORIAL HepG2 Assay for human Myelocytomatosis (Myc) Proto-Oncogene Transcription Factor (AID 2282990). The following applies: HepG2, Attagene cis-reporter transcription factor activity; actives raise or lower the signal. The method, boiled down:
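Cells of the HepG2 human liver line bear multiple cis-driven reporter transcription units. Reporter mRNA after 24 h exposure is reverse-transcribed, amplified, labelled and resolved by capillary electrophoresis, with gain- or loss-of-signal fitting relative to DMSO.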

Test [15] is described as follows: ATG_NRF2_ARE_CIS: Attagene CIS-FACTORIAL HepG2 Assay for human Nuclear Factor Erythroid 2 Related Factor 2 (NFR2) response to Antioxidant Response Elements (ARE) (AID 2282992).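 For AC50: reporter mRNA level measured by RT-PCR and capillary electrophoresis fluorescence.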 To be noted: HepG2 Attagene ARE/NRF2 reporter, transcription factor activity; actives raise or lower the signal. In outline: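 Fluorescence intensity of reporter-specific cDNA fragments, separated by capillary electrophoresis, reflects mRNA induction in transfected HepG2 cells at 24 h. Activity is fitted bidirectionally, DMSO serving as baseline.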

Test [16] can be described thus: ATG_Oct_MLP_CIS: Attagene CIS-FACTORIAL HepG2 Assay for human Octamer-Binding Transcription Factor (Oct) (AID 2282993). To be noted: HepG2 Attagene cis-factorial Oct reporter, mRNA; actives raise or lower the signal. The method, boiled down:
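After 24 h compound exposure, transfected HepG2 cells were lysed for total RNA; reporter-specific cDNA was PCR-amplified, fluorescently labelled and sized by capillary electrophoresis. Bidirectional curve fitting used DMSO as baseline.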

Test [17] concerns the target Cellular tumor antigen p53 (Homo sapiens) (UniProt P04637). The experiment in a line: ATG_p53_CIS: Attagene CIS-FACTORIAL HepG2 Assay for human p53 Transcription Factor (AID 2282994). To be noted: HepG2 p53 cis-element reporter, Attagene mRNA; actives raise or lower the signal. In outline:
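Transiently transfected HepG2 (multiple cis reporter transcription units); exposure 24 h; reporter RNA via RT-PCR, 6-FAM extension, 2 h HpaI digest at 37 C, CE detection; DMSO baseline.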

A short description of test [18]: ATG_XTT_Cytotoxicity: Cytotoxicity Assessment in the Attagene TRANS-FACTORIAL HepG2 Assay (AID 2283584; active = hit-call score of the fitted dose curve at least 0.9, where 1 is the maximum). The method, boiled down: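 Viability endpoint from XTT after 24 h chemical exposure of reporter-transfected human HepG2 liver cells; signal loss fitted relative to DMSO negative control.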
Test [19] can be described thus: ATG_M_06_CIS: Attagene CIS-FACTORIAL HepG2 Assay for M06 Transcription Factor (Internal Marker) (AID 2282950). The following applies: HepG2 Attagene CIS-FACTORIAL M06 internal marker reporter; actives raise or lower the signal. In outline: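 Measured 24 h post-dosing in transiently transfected HepG2 cells, this internal-marker endpoint reports reporter mRNA via RT-PCR with fluorescent primer extension and capillary electrophoresis. DMSO served as negative control and baseline for bidirectional fitting.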

Test [20] addresses Nuclear receptor subfamily 1 group I member 2 (Homo sapiens) (UniProt O75469). As to the kind of experiment: ATG_PXR_TRANS: Attagene TRANS-FACTORIAL HepG2 Assay for human Pregnane X Receptor (PXR) (AID 2283008; active = hit-call score of the fitted dose curve at least 0.9, where 1 is the maximum). The method, boiled down: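 Transient HepG2 transfectants carrying multiplexed reporter transcription units; PXR activity read through a Gal4 chimera. 24 h exposure. RT-PCR/CE fluorescence; upward curve fit referenced to DMSO.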

Cellular tumor antigen p53 (Homo sapiens), sequence (P04637 whole entry, looked up): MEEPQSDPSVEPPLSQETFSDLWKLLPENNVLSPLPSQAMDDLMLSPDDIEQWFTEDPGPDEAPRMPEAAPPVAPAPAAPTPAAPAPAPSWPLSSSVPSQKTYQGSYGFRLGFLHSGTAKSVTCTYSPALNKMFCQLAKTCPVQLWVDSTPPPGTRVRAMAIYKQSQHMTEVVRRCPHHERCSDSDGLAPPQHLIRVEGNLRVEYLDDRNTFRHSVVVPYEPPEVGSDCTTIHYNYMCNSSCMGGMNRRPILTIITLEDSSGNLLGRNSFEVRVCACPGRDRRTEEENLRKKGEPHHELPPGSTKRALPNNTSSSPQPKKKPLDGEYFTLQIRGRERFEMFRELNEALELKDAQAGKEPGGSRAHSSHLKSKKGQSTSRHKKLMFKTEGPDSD
Hypoxia-inducible factor 1-alpha (Homo sapiens), sequence (Q16665 whole entry, looked up): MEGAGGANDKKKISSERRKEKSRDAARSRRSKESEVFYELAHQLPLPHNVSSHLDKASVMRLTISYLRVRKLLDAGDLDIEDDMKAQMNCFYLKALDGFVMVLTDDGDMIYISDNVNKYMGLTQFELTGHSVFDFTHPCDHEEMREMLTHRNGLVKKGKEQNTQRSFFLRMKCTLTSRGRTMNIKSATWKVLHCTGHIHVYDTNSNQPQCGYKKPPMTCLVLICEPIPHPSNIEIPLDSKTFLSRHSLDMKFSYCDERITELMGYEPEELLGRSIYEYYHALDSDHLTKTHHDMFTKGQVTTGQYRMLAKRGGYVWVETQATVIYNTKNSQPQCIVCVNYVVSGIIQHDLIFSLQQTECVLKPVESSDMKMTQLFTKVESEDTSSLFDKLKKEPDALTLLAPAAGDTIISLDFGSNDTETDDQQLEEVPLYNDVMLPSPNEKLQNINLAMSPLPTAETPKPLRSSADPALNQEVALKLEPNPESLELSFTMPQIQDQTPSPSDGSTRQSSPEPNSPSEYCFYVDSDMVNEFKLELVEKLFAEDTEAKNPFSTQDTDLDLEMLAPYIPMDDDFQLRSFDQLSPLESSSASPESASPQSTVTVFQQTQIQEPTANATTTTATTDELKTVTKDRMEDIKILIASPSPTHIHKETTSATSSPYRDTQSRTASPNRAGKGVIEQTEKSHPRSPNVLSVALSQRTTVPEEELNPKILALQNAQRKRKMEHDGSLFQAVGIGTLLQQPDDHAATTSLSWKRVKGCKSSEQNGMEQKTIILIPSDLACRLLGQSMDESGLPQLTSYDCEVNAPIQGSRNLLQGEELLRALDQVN
Hepatocyte nuclear factor 6 (Homo sapiens), sequence (Q9UBC0 whole entry, looked up): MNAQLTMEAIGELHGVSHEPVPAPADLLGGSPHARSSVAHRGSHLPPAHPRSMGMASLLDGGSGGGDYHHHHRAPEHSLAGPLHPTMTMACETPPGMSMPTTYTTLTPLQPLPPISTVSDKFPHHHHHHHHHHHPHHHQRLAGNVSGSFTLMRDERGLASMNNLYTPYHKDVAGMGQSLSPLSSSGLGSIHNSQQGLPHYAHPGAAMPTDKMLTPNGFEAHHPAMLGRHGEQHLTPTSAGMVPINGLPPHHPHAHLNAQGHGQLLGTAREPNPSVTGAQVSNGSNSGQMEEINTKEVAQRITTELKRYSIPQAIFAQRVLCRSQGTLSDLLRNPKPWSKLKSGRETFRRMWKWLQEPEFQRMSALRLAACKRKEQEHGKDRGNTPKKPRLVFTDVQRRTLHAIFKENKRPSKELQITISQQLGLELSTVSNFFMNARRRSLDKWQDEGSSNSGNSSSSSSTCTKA
Nuclear respiratory factor 1 (Homo sapiens), sequence (Q16656 whole entry, looked up, the tested form may be a part): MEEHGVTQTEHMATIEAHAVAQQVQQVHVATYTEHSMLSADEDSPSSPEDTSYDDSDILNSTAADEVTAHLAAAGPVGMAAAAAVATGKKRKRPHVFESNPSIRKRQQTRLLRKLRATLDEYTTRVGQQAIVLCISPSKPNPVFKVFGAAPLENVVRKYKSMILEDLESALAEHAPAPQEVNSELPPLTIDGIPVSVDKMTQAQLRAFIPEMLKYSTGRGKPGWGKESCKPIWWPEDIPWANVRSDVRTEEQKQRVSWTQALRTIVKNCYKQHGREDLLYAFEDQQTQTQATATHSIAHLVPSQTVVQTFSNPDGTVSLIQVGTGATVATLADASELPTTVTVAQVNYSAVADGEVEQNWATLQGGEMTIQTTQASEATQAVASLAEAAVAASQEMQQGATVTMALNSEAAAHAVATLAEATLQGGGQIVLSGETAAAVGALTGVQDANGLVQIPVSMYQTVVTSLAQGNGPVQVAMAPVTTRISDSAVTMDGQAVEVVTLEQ
Myc proto-oncogene protein (Homo sapiens), sequence (P01106 whole entry, looked up): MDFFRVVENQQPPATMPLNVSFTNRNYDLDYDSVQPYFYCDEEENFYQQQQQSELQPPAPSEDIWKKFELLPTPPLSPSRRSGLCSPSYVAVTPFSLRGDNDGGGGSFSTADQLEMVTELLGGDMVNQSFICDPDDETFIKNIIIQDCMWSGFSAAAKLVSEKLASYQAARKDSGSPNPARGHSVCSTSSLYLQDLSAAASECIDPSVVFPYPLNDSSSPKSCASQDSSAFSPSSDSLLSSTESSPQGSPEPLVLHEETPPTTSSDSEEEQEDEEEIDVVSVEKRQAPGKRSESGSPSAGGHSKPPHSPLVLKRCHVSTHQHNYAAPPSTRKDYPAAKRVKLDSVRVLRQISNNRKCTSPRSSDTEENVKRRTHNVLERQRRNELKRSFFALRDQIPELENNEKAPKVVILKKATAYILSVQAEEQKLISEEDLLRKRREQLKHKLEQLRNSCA
Transcriptional activator Myb (Homo sapiens), sequence (P10242 whole entry, looked up): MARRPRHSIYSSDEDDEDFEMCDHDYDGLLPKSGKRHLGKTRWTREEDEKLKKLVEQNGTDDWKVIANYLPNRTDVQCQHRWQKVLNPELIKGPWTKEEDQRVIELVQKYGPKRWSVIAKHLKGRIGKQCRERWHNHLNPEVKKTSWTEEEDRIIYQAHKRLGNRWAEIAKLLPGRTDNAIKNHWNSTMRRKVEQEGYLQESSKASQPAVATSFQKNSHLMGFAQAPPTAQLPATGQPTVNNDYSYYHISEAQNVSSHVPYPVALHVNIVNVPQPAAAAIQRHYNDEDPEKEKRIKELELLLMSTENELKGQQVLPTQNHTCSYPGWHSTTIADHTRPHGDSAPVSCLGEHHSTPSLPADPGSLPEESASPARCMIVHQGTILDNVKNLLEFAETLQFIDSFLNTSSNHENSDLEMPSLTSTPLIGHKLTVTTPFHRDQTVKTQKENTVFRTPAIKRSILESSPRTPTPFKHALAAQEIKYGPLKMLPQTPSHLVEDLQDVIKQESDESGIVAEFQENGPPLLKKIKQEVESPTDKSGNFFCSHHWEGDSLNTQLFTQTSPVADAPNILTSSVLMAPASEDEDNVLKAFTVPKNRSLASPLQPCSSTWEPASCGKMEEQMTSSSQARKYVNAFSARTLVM
Heat shock factor protein 1 (Homo sapiens), sequence (Q00613 whole entry, looked up): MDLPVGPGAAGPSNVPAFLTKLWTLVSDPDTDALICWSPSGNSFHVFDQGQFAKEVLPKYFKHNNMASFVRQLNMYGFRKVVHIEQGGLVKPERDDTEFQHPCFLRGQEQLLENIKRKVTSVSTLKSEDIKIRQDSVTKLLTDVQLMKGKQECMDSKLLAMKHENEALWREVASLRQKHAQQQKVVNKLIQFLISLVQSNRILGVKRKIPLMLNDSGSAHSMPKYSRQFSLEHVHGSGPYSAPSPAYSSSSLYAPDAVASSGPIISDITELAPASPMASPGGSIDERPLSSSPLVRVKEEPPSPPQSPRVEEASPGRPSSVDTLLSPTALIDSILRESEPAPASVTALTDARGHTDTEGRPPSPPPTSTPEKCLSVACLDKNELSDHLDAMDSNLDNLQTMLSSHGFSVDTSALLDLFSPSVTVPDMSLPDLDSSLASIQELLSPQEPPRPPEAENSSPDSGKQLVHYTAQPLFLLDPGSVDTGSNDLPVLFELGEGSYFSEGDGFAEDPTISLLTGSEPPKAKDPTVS
X-box-binding protein 1 (Homo sapiens), sequence (P17861 whole entry, looked up): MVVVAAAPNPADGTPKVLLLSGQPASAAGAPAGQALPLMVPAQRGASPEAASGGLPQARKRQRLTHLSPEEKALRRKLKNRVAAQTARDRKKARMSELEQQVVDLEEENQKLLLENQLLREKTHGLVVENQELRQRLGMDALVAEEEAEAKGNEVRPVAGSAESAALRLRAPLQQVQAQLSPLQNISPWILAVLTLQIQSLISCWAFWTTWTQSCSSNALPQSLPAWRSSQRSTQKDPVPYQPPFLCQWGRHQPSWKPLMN
Nuclear receptor subfamily 1 group I member 2 (Homo sapiens), sequence (O75469 whole entry, looked up, the tested form may be a part): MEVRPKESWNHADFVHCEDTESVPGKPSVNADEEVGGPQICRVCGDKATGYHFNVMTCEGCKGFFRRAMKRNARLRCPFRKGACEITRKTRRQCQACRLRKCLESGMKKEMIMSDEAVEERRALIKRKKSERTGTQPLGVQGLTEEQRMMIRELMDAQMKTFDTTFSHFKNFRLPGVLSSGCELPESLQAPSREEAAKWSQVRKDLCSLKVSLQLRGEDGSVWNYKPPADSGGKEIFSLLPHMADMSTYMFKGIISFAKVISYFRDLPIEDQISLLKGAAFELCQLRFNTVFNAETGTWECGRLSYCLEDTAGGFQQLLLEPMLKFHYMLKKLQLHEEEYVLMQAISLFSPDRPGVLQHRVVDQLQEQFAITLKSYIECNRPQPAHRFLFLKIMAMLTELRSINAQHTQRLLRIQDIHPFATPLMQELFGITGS

Consider `OCCOCCOCCOCCOCCO`, for which the compound was called inactive in [1], in test [2], in test [3], in test [4], in [5] and in test [6]. Further, the result in test [7], in test [8], in test [9], in [10], in test [11] and in test [12] was inactive. Besides, the result in test [13], in test [14], in test [15], in [16], in test [17] and in [18] was inactive.

With `Cc1cc2nc3c(=O)[nH]c(=O)nc-3n(C[C@H](O)[C@H](O)[C@H](O)CO)c2cc1C`, the result in [1], in test [2], in test [19], in test [4], in [5] and in test [7] was inactive. For the same compound, the call in [8], in test [9], in [10], in test [11], in test [12] and in test [13] was inactive. The result in [14], in [15], in test [16] and in test [17] was inactive.

Take `CCOC(=O)CC(=O)OCC`: the compound was called inactive in test [1], in [2], in [3], in test [4], in test [5] and in test [6]. In addition, the compound was called inactive in test [7], in test [8], in [9], in test [10], in test [11] and in test [12]. For the same compound, the call in test [13], in test [14], in test [15], in [16] and in test [17] was inactive.

For orientation: AC50 means the midpoint of the concentration-response curve, whichever way the signal moves. `Cc1cc(O)cc(C)c1Cl`: the AC50 in [1] is 65.4 µM (active); in test [3], 48.4 µM (active); in test [15] it was 22.5 µM (active); in test [16], 100 µM (active). Also, the outcome in [2], in test [19], in test [4], in test [5], in test [6] and in test [7] was inactive. The compound was classed as inactive in [8], in [9], in [10], in test [11], in test [12] and in test [13]. In addition, the result in test [14], in test [20] and in test [18] was inactive.
